# Experimental data from the supplement of paper PMC8728848.
# This is one part of a sample in which the strongest signals are shown more often than they occur.
# B1: CpGal16 (Clavelina picta) (protein)
# chain: MAKMITNYVGKRIECIMVATDMMSTVFSLASATGDLPFYINFRQRENSIVMNTRVHGKWQYEKSQSSGGMNFYEPFRLVVEVRPSVFKVTVSTMGEEDGITFNLQYSQITIKPDEIVAMHLGYCNLRSELLVTDL
# Columns and labels:
# Experiment in all cases: glycan array binding signal (z-score within array); higher = stronger binding
# Conditions in all cases: glycan notation: IUPAC condensed, linker removed
# [1] = biological target: GlcNAc(a1-4)Gal(b1-4)GalNAc
# In short: (§1)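 The Consortium for Functional Glycomics database supplied 3228 glycan arrays, of which those lacking an available protein sequence were dropped. The binding signal, a within-array Z-score, was averaged across arrays of the same protein sequence and across linkers. Negative scores can be read as non-binding.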
# [2] = biological target: GlcNAc(a1-4)Gal(b1-4)GlcNAc(b1-3)Gal(b1-4)GlcNAc
# In short: as §1
# [3] = biological target: GlcNAc(b1-3)Gal(b1-4)GlcNAc(b1-3)[GlcNAc(b1-3)Gal(b1-4)GlcNAc(b1-3)]GalNAc
# In short: as §1
# [4] = biological target: GlcNAc(b1-4)GlcNAc(b1-4)GlcNAc(b1-4)GlcNAc(b1-4)GlcNAc
# In short: as §1
# Kdn(a2-6)Gal(b1-4)GlcNAc = biological target: Kdn(a2-6)Gal(b1-4)GlcNAc
# In short: as §1
# [5] = biological target: Man(a1-2)Man(a1-3)[Man(a1-2)Man(a1-6)]Man(a1-6)[Man(a1-2)Man(a1-2)Man(a1-3)]Man
# In short: as §1
# [6] = biological target: Neu5Ac(a2-3)Gal(b1-3)[GlcNAc(b1-6)]GalNAc
# In short: as §1
# [7] = biological target: Neu5Ac(a2-3)Gal(b1-3)[Neu5Ac(a2-6)]GlcNAc(b1-3)[Fuc(a1-3)[Gal(b1-4)]GlcNAc(b1-6)]Gal(b1-4)Glc
# In short: as §1
# [8] = biological target: Neu5Ac(a2-3)Gal(b1-4)GlcNAc
# In short: as §1
# [9] = biological target: Neu5Ac(a2-3)Gal(b1-4)GlcNAc(b1-6)[Neu5Ac(a2-3)Gal(b1-3)]GalNAc
# In short: as §1
# [10] = biological target: Neu5Ac(a2-3)Gal(b1-4)[Fuc(a1-3)]GlcNAc(b1-6)[Gal(b1-3)]GalNAc
# In short: as §1
# [11] = biological target: Neu5Ac(a2-6)Gal(b1-4)GlcNAc
# In short: as §1
# [12] = biological target: Neu5Ac(a2-6)Gal(b1-4)GlcNAc(b1-2)Man(a1-3)[Man(a1-6)]Man(b1-4)GlcNAc(b1-4)GlcNAc
# In short: as §1
# [13] = biological target: Neu5Ac(a2-6)Gal(b1-4)GlcNAc(b1-3)Gal(b1-4)[Fuc(a1-3)]GlcNAc(b1-3)Gal(b1-4)[Fuc(a1-3)]GlcNAc
# In short: as §1
# [14] = biological target: Neu5Ac(a2-6)Gal(b1-4)GlcNAc6S
# In short: as §1
# [15] = biological target: Neu5Ac(a2-6)GlcNAc(b1-4)GlcNAc(b1-4)GlcNAc
# In short: as §1
# [16] = biological target: Neu5Ac(a2-8)Neu5Ac(a2-8)Neu5Ac
# In short: as §1
binder,measurement,setting,value
B1,glycan array binding signal (z-score),[1],-0.312
same,glycan array binding signal (z-score),[2],-0.32
same,glycan array binding signal (z-score),[3],-0.168
same,glycan array binding signal (z-score),[4],-0.348
same,glycan array binding signal (z-score),Kdn(a2-6)Gal(b1-4)GlcNAc,-0.352
same,glycan array binding signal (z-score),[5],-0.232
same,glycan array binding signal (z-score),[6],-0.388
same,glycan array binding signal (z-score),[7],-0.357
same,glycan array binding signal (z-score),[8],-0.378
same,glycan array binding signal (z-score),[9],-0.324
same,glycan array binding signal (z-score),[10],0.134
same,glycan array binding signal (z-score),[11],-0.456
same,glycan array binding signal (z-score),[12],-0.395
same,glycan array binding signal (z-score),[13],-0.419
same,glycan array binding signal (z-score),[14],-0.303
same,glycan array binding signal (z-score),[15],-0.261
same,glycan array binding signal (z-score),[16],-0.39
